Screening results: PubChem, Center for Chemical Genomics, University of Michigan
The sample as a whole holds a higher share of hits than the screen did.
Dicer processing = inhibitors of human Dicer processing of pre-microRNA; Q9UPY3; cat-ELCCA pre-miR-21 Dicer processing, chemiluminescence; hits give high values; z-score at 25 µM; actives 6% (n = 47,000); AID 1347074; in the data active = z-score above about 3, passing the limit was not always enough;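 note: higher signal means more uncleaved substrate so more Dicer inhibition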
Hits are given with their value.

Nc1c(Cl)cc(C(=O)Nc2cc(Cl)cc(Cl)c2)cc1Cl was read as Dicer processing inactive.
For CSc1sc(NC(=O)Nc2ccc(Cl)cc2)cc1S(=O)(=O)C(C)C the results were Dicer processing 3.9.
Screening CS(=O)(=O)N(CC(=O)N1CCc2ccccc2C1)c1cccc2ccccc12 returned Dicer processing inactive.
Screening O=C1CC(NC2CCN(c3ncc(Cl)cc3Cl)CC2)C(=O)N1c1ccc(F)cc1 (stereo unspecified) returned Dicer processing inactive.
For O=C(NNC(=NS(=O)(=O)c1ccccc1)NNC(=O)c1cccc(Cl)c1)c1cccc(Cl)c1 the results were Dicer processing 3.11.
`CCCN1C(=O)C2(/C(=C(/O)c3ccccc3)C(=O)C(=O)N2CCCOC)c2ccccc21` (stereo unspecified) gave Dicer processing 5.02.
Screening CSc1nc(-c2ccccc2)nc(Sc2ccccn2)c1C#N returned Dicer processing inactive.
`Brc1ccc2c(c1)c(-c1ccccc1)nc1nnnn12` gave Dicer processing inactive.
Screening COc1cccc(CNCCO)c1OCc1ccccc1F returned Dicer processing inactive.
For O=c1[nH]c(-c2ccccc2)nnc1/C=C/c1ccccc1 the results were Dicer processing inactive.
Screening CC(C)c1ccc(NCN2C(=O)c3ccccc3C2=O)cc1 returned Dicer processing inactive.
`CCOc1ccc(S(=O)(=O)Nc2ccccn2)c(C)c1C` gave Dicer processing inactive.
Screening COc1cc(S(=O)(=O)Nc2ccccn2)ccc1Br returned Dicer processing inactive.
`CC(C)c1ccc(C2C(C#N)=C(N)Oc3cc(O)ccc32)cc1` (stereo unspecified) gave Dicer processing 4.93.
Screening CCOC(=O)/C(C#N)=C/Nc1nc2c(OC)cccc2s1 returned Dicer processing inactive.
`COC(=O)c1scc(C)c1NC(=S)OC` gave Dicer processing inactive.
For COc1ccc2nc(C3C(=O)c4ccccc4C3=O)cc(Cl)c2c1 the results were Dicer processing 6.49.
`Fc1ccc(NC(=S)N2CCCCC2CCN2CCOCC2)cc1` (stereo unspecified) gave Dicer processing inactive.
Cc1cc(C)nc(SCc2ccccc2)n1 was read as Dicer processing inactive.
Cc1c(C(=O)O)cc(C(C)(C)C)n1CCSCc1c(F)cccc1Cl was read as Dicer processing inactive.
Screening CCOC(=N)c1cccc(C(F)(F)F)c1 returned Dicer processing inactive.
Cn1c(=O)n(C)c2cc(S(=O)(=O)NC3CCCCC3)ccc21 was read as Dicer processing inactive.
`C=CCNC(=O)c1cc2c(n(-c3ccc(Cl)cc3)c1=O)CC(C)(C)CC2=O` gave Dicer processing inactive.
`CC(c1ccccc1)n1c(SCC(=O)N2CCOCC2)n[nH]c1=O` (stereo unspecified) gave Dicer processing 13.
Screening CCOC(=O)c1ccc(NC(N)=S)cc1 returned Dicer processing inactive.
Screening O=[N+]([O-])c1cccnc1Oc1ccc(OCc2ccccc2)cc1 returned Dicer processing inactive.
For O=S(=O)(Nc1ccccc1)c1ccc(-c2ccc(S(=O)(=O)Nc3ccccc3)cc2)cc1 the results were Dicer processing inactive.
For COc1ccc(/C(O)=C2\C(=O)C(=O)N(CCN(C)C)C2c2ccccc2F)cc1 (stereo unspecified) the results were Dicer processing 3.4.
`CCCc1c(N)ccc2c(=O)cc(C(=O)OCC)oc12` gave Dicer processing inactive.
COc1ccccc1NC(=S)NCC(C)(C)C(=O)O was read as Dicer processing inactive.
For CC(=O)Oc1ccc(C2Nc3ccc4ccccc4c3C3C=CCC32)c(OC(C)=O)c1 (stereo unspecified) the results were Dicer processing inactive.
For CN(C)/N=C(/Sc1ccc(Br)cc1)c1cc(C(F)(F)F)cc(C(F)(F)F)c1 the results were Dicer processing inactive.
Screening c1ccc(-c2cn3c4ccccc4n(CCN4CCOCC4)c3n2)cc1 returned Dicer processing 4.11.
Screening Cc1cc(C)c2c(n1)sc1c(N3CCN(c4ccccc4)CC3)ncnc12 returned Dicer processing inactive.
CCN1C(=O)C2(/C(=C(/O)c3ccc(C)cc3)C(=O)C(=O)N2CCCN(C)C)c2ccccc21 (stereo unspecified) was read as Dicer processing inactive.
`Cc1ccc(CN2C(=O)C(O)(c3c(C)[nH]c4ccccc34)c3ccccc32)cc1` (stereo unspecified) gave Dicer processing inactive.
C=CCOc1ccc(C(Nc2ccccn2)c2ccc3ccc(C)nc3c2O)cc1 (stereo unspecified) was read as Dicer processing inactive.
`COc1cccc(CNc2ncc(-c3ccc(Br)cc3)n2C)c1` gave Dicer processing inactive.
For COc1ccccc1NC(=O)c1c(NC(=O)c2ccco2)sc2c1CCC2 the results were Dicer processing inactive.
`Cc1ccc(S(=O)(=O)NCC(Sc2nnc3nc(C)cc(C)n23)c2ccccc2)cc1` (stereo unspecified) gave Dicer processing 3.5.
